Several values for one entry are separate records, joined by “and”; a condition that tells them apart may be missing. Identical values can stand only once. About 2,000 (36%) of roughly 5,500 compounds were called active. Not shown: some 18% with an inconclusive outcome. Rule as the data show it: active = normalized growth mostly below about 0.91 (no sharp cut-off); inconclusive = no clear call, values can overlap the other calls; inactive = mostly above about 0.92. This is one part of the list.
Experiment: chemical genetic growth profiling, strain panel (AID 1159580);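 also: tested at 20 µM; growth read once vehicle control cultures reached saturation at 30 °C; 1 = growth at the plate median or of vehicle wells; lower values mean less growth of the strain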
Settings: S. cerevisiae deletion strains, growth OD

Measured: normalized growth

COC(=O)C1[C@H]2C[C@H]3c4[nH]c5ccccc5c4CCN3C[C@@H]2CC[C@@H]1O (some centres not stated)
inactive: locus YAL013W, strain DEP1, stronger effect = lower value 1.02 | locus YAL021C, strain ccr4, stronger effect = lower value 0.991 | locus YAL026C, strain drs2, stronger effect = lower value 0.981 | locus YAL030W, strain snc1, stronger effect = lower value 0.976 | locus YBL061C, strain skt5, stronger effect = lower value 0.982 | locus YBR009C, strain hhf1, stronger effect = lower value 0.978 | locus YBR021W, strain FUR4, stronger effect = lower value 1.01 | locus YBR023C, strain chs3, stronger effect = lower value 0.964 | locus YBR171W, strain sec66, stronger effect = lower value 0.96 | locus YBR229C, strain ROT2, stronger effect = lower value 1 | locus YBR231C, strain swc5, stronger effect = lower value 0.965 | locus YBR279W, strain paf1, stronger effect = lower value 0.962 | locus YCL011C, strain gbp2, stronger effect = lower value 0.954 | locus YCL016C, strain dcc1, stronger effect = lower value 0.973 | locus YCL029C, strain bik1, stronger effect = lower value 1.03 | locus YCL061C, strain MRC1, stronger effect = lower value 0.976 | locus YCL069W, strain vba3, stronger effect = lower value 0.981 | locus YCR088W, strain abp1, stronger effect = lower value 0.977 | locus YDL005C, strain med2, stronger effect = lower value 0.971 | locus YDL035C, strain GPR1, stronger effect = lower value 1.02 | locus YDL040C, strain nat1, stronger effect = lower value 0.974 | locus YDL074C, strain BRE1, stronger effect = lower value 1.05 | locus YDL101C, strain DUN1, stronger effect = lower value 1.01 | locus YDL134C, strain PPH21, stronger effect = lower value 1.02 | locus YDL185W, strain tfp1, stronger effect = lower value 1.02 | locus YDL192W, strain arf1, stronger effect = lower value 1.02 | locus YDR001C, strain nth1, stronger effect = lower value 0.964 | locus YDR069C, strain doa4, stronger effect = lower value 0.954 | locus YDR101C, strain arx1, stronger effect = lower value 1.01 | locus YDR137W, strain rgp1, stronger effect = lower value 0.945 | locus YDR150W, strain NUM1, stronger effect = lower value 1.01 | locus YDR159W, strain sac3, stronger effect = lower value 0.925 | locus YDR162C, strain NBP2, stronger effect = lower value 1.01 | locus YDR195W, strain ref2 0.943 | locus YDR297W, strain sur2, stronger effect = lower value 0.979 | locus YDR318W, strain mcm21, stronger effect = lower value 1.03 | locus YDR334W, strain swr1, stronger effect = lower value 0.946 | locus YDR335W, strain msn5, stronger effect = lower value 0.97 | locus YDR388W, stronger effect = lower value 1.02 | locus YDR392W, strain spt3, stronger effect = lower value 1.01 | locus YDR502C, strain sam2, stronger effect = lower value 1.01 | locus YEL003W, strain gim4, stronger effect = lower value 0.97 | locus YEL037C, strain rad23, stronger effect = lower value 0.979 | locus YEL061C, strain CIN8 (second series), stronger effect = lower value 0.962 | locus YEL061C, strain CIN8, stronger effect = lower value 1.01 | locus YER015W, strain faa2, stronger effect = lower value 0.983 | locus YER016W, strain bim1, stronger effect = lower value 0.982 | locus YER110C, stronger effect = lower value 1.01 | locus YER111C, strain swi4, stronger effect = lower value 0.986 | locus YER155C, strain BEM2 (second series), stronger effect = lower value 0.945 | locus YER155C, strain BEM2, stronger effect = lower value 1.01 | locus YER167W, strain BCK2, stronger effect = lower value 1.01 | locus YFR010W, strain ubp6, stronger effect = lower value 0.952 | locus YGL078C, strain dbp3, stronger effect = lower value 1.01 | locus YGL086W, strain mad1, stronger effect = lower value 1 | locus YGL167C, strain pmr1, stronger effect = lower value 0.944 | locus YGL173C, strain kem1, stronger effect = lower value 0.989 | locus YGL227W, strain vid30, stronger effect = lower value 0.962 | locus YGL240W, strain doc1, stronger effect = lower value 0.954 | locus YGL248W, strain PDE1, stronger effect = lower value 1.01 | locus YGL253W, strain hxk2, stronger effect = lower value 0.975 | locus YGR078C, strain PAC10, stronger effect = lower value 1.03 | locus YGR135W, strain pre9, stronger effect = lower value 1.01 | locus YGR229C, strain SMI1, stronger effect = lower value 1.01 | locus YGR252W, strain gcn5, stronger effect = lower value 0.976 | locus YHR013C, strain ard1, stronger effect = lower value 0.979 | locus YHR027C, strain rpn1, stronger effect = lower value 0.972 | locus YHR030C, strain SLT2, stronger effect = lower value 1.02 | locus YHR079C, strain IRE1 (second series), stronger effect = lower value 1.02 | locus YHR079C, strain IRE1, stronger effect = lower value 1.02 | locus YHR094C, strain hxt1, stronger effect = lower value 1.01 | locus YHR129C, strain ARP1, stronger effect = lower value 0.999 | locus YHR142W, strain chs7, stronger effect = lower value 0.983 | locus YHR200W, strain rpn10, stronger effect = lower value 1.02 | locus YIL066C, strain RNR3, stronger effect = lower value 1.02 | locus YIL073C, strain SPO22, stronger effect = lower value 1.05 | locus YIL125W, strain kgd1, stronger effect = lower value 1.01 | locus YIR030C, strain dcg1, stronger effect = lower value 1.02 | locus YJL092W, strain hpr5, stronger effect = lower value 0.982 | locus YJL095W, strain BCK1 (second series), stronger effect = lower value 0.981 | locus YJL095W, strain BCK1, stronger effect = lower value 1.05 and 1.01 | locus YJL115W, strain asf1, stronger effect = lower value 0.966 | locus YJL129C, strain trk1, stronger effect = lower value 0.977 | locus YJL134W, strain LCB3, stronger effect = lower value 1.01 | locus YJL154C, strain vps35, stronger effect = lower value 0.964 | locus YJL164C, strain tpk1, stronger effect = lower value 1 | locus YJL166W, strain qcr8, stronger effect = lower value 0.953 | locus YJL168C, strain set2, stronger effect = lower value 1.02 | locus YJL187C, strain SWE1 (second series), stronger effect = lower value 1.03 | locus YJL187C, strain SWE1, stronger effect = lower value 0.98 | locus YJR043C, strain POL32, stronger effect = lower value 1.02 | locus YJR066W, strain TOR1, stronger effect = lower value 1.02

— PubChem BioAssay AID1159580 (chemical genetic matrix, 2015)
